The results in this text go back to PubChem BioAssay.

The structures appear in SMILES notation. Active and inactive are the calls of the source.

The test system of experiment [1] is PRMT1 (protein arginine N-methyltransferase 1). Nature of the experiment: PRMT1 binders on small-molecule microarrays, primary screen, biochemical, small-molecule microarray, 635 nm fluorescence (AID 1088).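 Also: binding of Prmt1 protein to compounds spotted on small-molecule microarray slides.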 The note with it: small-molecule microarray binding, higher = more signal.
Experiment [2] is described as follows: yeast growth modulation, basal conditions, primary screen, YJM789 clinical isolate, OD600, 24 h (AID 1089).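 Also: growth of clinical yeast isolate S. cerevisiae YJM 789 seeded 1000 cells per well; test concentration not given here.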 The note with it: S. cerevisiae YJM789 growth, higher = more signal, called active from +8 up or from −8 down.
Experiment [3] is described as follows: fission yeast growth modulation, primary screen, strain 972, OD600, 24 h, no modulator (AID 1090).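 Also: basal condition with compound alone and no growth modifier present; test concentration not given here.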 To be noted: S. pombe 972 growth, higher = more signal, called active from +8 up or from −8 down.
Experiment [4] can be described thus: S. cerevisiae growth modulation with rapamycin, primary screen, strain BY4716, OD600, 96 h (AID 1091). Also: test concentration not given here. To be noted: higher = more signal, called active from +8 up or from −8 down.
Experiment [5] deals with Torsin-1A-interacting protein 2 (Homo sapiens) (UniProt Q8NFQ8). Nature of the experiment: LULL1 binders on small-molecule microarray, primary screen, cell lysate, human LULL1 lysate, 635/667 nm fluorescence (AID 1092).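 Also: probe is lysate of COS7 cells overexpressing human LULL1; score merges per-feature 667 nm fluorescence with signal-to-noise.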 To be noted: hLULL1 lysate binding, 635 nm fluorescence, higher = more signal.
Torsin-1A-interacting protein 2 (Homo sapiens), sequence (Q8NFQ8 whole entry, looked up): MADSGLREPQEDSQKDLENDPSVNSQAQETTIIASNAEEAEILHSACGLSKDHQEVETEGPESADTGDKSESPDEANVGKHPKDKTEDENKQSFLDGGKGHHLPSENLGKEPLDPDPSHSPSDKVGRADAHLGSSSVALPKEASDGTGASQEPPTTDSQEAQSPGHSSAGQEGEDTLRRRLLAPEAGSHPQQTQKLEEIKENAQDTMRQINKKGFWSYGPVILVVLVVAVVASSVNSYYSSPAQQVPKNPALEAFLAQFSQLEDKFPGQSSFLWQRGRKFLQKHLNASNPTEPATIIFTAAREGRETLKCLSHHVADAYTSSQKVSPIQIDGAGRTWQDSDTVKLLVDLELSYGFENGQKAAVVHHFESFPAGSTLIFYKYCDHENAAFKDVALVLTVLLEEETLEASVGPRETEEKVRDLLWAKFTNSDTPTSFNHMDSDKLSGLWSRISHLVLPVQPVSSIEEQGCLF
The nature of experiment [6]: E. coli growth modulation, two-sided OD650, primary screen, E. coli filamentation project, strain DRC41, 24 h (AID 1093).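 Also: MC1000 strain lacking acrAB efflux and sulA so SOS filamentation is blocked; test concentration not given here.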 The note with it: OD650, 24 h, higher = more signal, called active from +8 up or from −8 down.
A short description of experiment [7]: small-molecule microarray binders of probe aLefty2, primary screen, biochemical, biotinylated probe, 635/667 nm fluorescence (AID 1094).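 Also: score merges spot fluorescence near 667 nm with spot signal-to-noise ratio.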 To be noted: higher = more signal.
Experiment [8] has as its system Noggin (protein binding on small-molecule microarray). As to the kind of experiment: Noggin binders on small-molecule microarray, primary screen, biochemical, 635/667 nm fluorescence (AID 1095).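 Also: score merges 667 nm feature fluorescence with signal to noise over triplicate slides.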 The note with it: 635 nm fluorescence, higher = more signal.
Experiment [9] addresses Neurogenic locus notch homolog protein 3 (Homo sapiens) (UniProt Q9UM47). As to the kind of experiment: NOTCH3 binders on small-molecule microarray, primary screen, biochemical, 635/667 nm fluorescence (AID 1096). The note with it: NOTCH3 binding, 635 nm fluorescence, higher = more signal.
Experiment [10] is described as follows: small-molecule microarray binders of probe aEGFR, primary screen, biochemical, biotinylated probe, 635/667 nm fluorescence (AID 1097).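 Also: probe is a biotinylated anti-EGFR antibody binding compounds printed on slides; score combines fluorescence near 667 nm and signal to noise of each spot.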 To be noted: higher = more signal.

Neurogenic locus notch homolog protein 3 (Homo sapiens), sequence (Q9UM47 whole entry, looked up): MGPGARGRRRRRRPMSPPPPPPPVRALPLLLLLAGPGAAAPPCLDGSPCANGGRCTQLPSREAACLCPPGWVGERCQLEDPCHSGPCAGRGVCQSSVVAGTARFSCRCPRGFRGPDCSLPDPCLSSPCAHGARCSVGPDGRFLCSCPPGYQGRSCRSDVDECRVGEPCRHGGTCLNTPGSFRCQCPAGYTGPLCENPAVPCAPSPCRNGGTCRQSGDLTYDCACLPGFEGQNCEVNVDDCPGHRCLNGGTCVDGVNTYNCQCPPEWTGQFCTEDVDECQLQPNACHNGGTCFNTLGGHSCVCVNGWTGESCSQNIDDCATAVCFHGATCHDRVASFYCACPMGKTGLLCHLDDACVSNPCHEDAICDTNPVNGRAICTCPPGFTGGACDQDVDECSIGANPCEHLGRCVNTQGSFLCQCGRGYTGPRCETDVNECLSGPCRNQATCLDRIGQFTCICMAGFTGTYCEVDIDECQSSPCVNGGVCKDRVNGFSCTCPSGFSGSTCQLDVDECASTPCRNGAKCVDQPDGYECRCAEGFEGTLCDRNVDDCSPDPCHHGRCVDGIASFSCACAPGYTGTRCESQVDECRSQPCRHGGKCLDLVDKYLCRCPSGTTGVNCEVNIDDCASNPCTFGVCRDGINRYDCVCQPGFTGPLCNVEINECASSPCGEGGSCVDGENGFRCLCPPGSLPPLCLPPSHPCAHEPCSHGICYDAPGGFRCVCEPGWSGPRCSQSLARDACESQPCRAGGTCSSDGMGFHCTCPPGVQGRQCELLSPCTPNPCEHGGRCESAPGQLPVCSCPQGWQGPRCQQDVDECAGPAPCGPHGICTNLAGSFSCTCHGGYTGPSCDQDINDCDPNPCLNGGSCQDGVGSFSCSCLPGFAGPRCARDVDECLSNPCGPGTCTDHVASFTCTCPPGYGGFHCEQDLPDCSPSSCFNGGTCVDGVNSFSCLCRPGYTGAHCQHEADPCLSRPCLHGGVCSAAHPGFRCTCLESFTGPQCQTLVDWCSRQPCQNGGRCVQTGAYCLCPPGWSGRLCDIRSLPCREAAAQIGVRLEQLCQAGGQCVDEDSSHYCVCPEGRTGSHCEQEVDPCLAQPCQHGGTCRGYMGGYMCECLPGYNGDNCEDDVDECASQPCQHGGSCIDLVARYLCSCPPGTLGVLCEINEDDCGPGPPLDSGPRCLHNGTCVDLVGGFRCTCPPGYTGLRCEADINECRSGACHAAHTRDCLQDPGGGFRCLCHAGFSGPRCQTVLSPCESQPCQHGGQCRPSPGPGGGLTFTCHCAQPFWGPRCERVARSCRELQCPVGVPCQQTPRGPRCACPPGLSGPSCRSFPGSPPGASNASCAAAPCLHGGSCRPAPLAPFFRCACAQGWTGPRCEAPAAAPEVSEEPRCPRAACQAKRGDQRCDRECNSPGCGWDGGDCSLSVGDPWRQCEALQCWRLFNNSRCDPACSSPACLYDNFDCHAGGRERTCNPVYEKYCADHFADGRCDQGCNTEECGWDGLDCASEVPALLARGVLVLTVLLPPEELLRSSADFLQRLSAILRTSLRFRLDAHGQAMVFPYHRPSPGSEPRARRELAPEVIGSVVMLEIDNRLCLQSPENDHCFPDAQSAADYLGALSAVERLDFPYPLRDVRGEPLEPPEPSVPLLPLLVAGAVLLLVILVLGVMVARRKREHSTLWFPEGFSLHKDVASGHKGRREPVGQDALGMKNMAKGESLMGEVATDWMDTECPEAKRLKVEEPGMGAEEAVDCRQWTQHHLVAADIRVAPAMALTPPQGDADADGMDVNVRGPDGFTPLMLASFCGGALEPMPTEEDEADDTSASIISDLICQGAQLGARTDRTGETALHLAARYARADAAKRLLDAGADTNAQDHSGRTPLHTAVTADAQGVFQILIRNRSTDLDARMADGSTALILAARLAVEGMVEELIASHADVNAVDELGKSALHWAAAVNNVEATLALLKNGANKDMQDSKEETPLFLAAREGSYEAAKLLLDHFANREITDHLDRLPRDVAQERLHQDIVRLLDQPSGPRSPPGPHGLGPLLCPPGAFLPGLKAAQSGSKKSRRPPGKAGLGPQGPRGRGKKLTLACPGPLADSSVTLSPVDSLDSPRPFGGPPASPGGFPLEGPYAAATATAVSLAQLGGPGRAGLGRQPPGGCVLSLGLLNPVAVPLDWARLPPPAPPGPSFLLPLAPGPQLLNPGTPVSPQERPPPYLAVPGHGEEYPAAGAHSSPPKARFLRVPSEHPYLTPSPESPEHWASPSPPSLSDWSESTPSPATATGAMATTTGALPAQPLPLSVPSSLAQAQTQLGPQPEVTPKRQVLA

Regarding `O=C1C2C=CC(C(O)c3ccc(F)cc3)N(Nc3ccccc3F)C2C(=O)N1c1ccccc1` (stereo not given), the composite z-score was 0.778 in experiment [1]; 3.48 in [5]; 0.0224 in experiment [7]; -0.503 in experiment [8]; 1.13 in experiment [9]; -0.0549 in experiment [10]. Moreover, the z-score in experiment [2] is 0.105 (inactive); in experiment [3], -0.268 (inactive); in [4] it was 0.0787 (inactive); in experiment [6], -0.42 (inactive).
On to `COC(=O)[C@@]1(Cc2ccc(F)cc2)[C@H]2c3cc(C(=O)N(C)C)n(Cc4nc5ccccc5[nH]4)c3C[C@H]2CN1C(=O)c1ccccc1`, for which the composite z-score in experiment [1] is 0.173; in experiment [5], 3.36; in experiment [7], 0.341; in experiment [8], -0.138; in experiment [9], 1.08; in experiment [10], 0.191. For the same molecule, the z-score in experiment [2] is 0.37 (inactive); in [3], 0.821 (inactive); in experiment [4], -0.444 (inactive); in experiment [6], -0.373 (inactive).
Take `CCOC(=O)C[C@H]1[C@H](OC(=O)Cc2ccc3c(c2)OCO3)[C@@H](NC(=O)c2ccc(-c3ccccc3)cc2)c2cc(OCCCO)ccc2N1C(=O)c1ccc2ccccc2n1`: the composite z-score in [1] was 0.0972; in experiment [5], 0.417; in experiment [7] it was -0.168; in [8], 0.0955; in [9], 0.257; in [10], -0.0661. Moreover, the z-score is -1.84 (inactive) in experiment [2], -2.89 (inactive) in experiment [3], -1.13 (inactive) in [4] and 1.63 (inactive) in experiment [6].
Turning to `O=C1C2C=CC(C(O)C3CCCCC3)N(Nc3ccc([N+](=O)[O-])cc3)C2C(=O)N1c1ccccc1` (stereo not given), the composite z-score in experiment [1] was 1.56; in experiment [5] it was 3.19; in [7] it was -0.314; in [8], -0.995; in [9], -0.273; in experiment [10], -0.226. In addition, the z-score is 0.139 (inactive) in experiment [2], 0.341 (inactive) in experiment [3], 3.55 (inactive) in experiment [4] and -1.15 (inactive) in [6].
On to `COCCn1c(C(=O)N2CCCC2)cc2c1C[C@H]1CN(C(=O)c3ccccc3)[C@@](Cc3ccc(F)cc3)(C(=O)OC)[C@@H]21`, for which the composite z-score in experiment [1] is 1.12; in [5] it was 3.84; in [7], 0.166; in [8] it was 0.126; in experiment [9] it was 0.583; in experiment [10] it was 0.0843. The z-score is -0.339 (inactive) in [2], 0.0582 (inactive) in experiment [3], -0.0799 (inactive) in experiment [4] and -0.191 (inactive) in experiment [6].
Take `CC(C)(C)OC(=O)CC[C@@]1(C(=O)NCC(O)CO)N=C(c2ccc(OCCCO)cc2)O[C@@H]1c1ccccc1N=[N+]=[N-]` (stereo not given in full): the composite z-score amounted to 1.54 in [1]; 3.76 in experiment [5]; 0.247 in experiment [7]; 1.04 in experiment [8]; 0.626 in [9]; 0.0773 in [10]. Besides, the z-score in [2] was 1.17 (inactive); in [3], -1.74 (inactive); in experiment [4], 4.99 (inactive); in [6], 1.26 (inactive).
Turning to `Cc1ccc(S[C@]2(C(=O)NCCN3CCOCC3)CC(=O)N(Cc3ccccc3Cl)[C@@H]2c2ccc(CO)cc2)cc1`, the composite z-score was -0.241 in experiment [1]; 3.07 in [5]; -0.057 in [7]; -0.157 in [8]; 0.201 in experiment [9]; -0.128 in [10]. Moreover, the z-score in experiment [2] is -1.17 (inactive); in experiment [3] it was -0.895 (inactive); in experiment [4] it was -0.812 (inactive); in [6] it was 0.149 (inactive).
For `C=CCN(Cc1ccccc1)C(=O)C(c1cccs1)N(CCOCCO)C(=O)/C=C\C(=O)O` (stereo not given), the composite z-score in experiment [1] was -0.785; in experiment [5], 1.2; in [7], -0.0555; in experiment [8], -2.41; in experiment [9] it was -1.7; in experiment [10] it was -0.329. For the same molecule, the z-score in experiment [2] was -2.16 (inactive); in [3] it was 0.0374 (inactive); in experiment [4] it was -1.01 (inactive); in [6], 2.25 (inactive).
In the case of `COc1ccc([C@H]2C[C@H]3C(Br)=C[C@@H]2C(=O)[C@]32CO2)cc1`, the composite z-score was -0.431 in [1]; -0.807 in [5]; -0.0561 in experiment [7]; 0.101 in [8]; -0.282 in experiment [9]; -0.217 in experiment [10]. For the same molecule, the z-score in experiment [2] is 0.29 (inactive); in experiment [3] it was -3.66 (inactive); in experiment [4], -0.417 (inactive); in experiment [6] it was 1.7 (inactive).
`O=C(C1N=C(c2ccc(OCCCO)cc2)N(c2ccccc2)O1)N1CCOCC1` (stereo not given): the composite z-score in experiment [1] is 1.55; in [5] it was 2.22; in experiment [7] it was -0.134; in experiment [8] it was 1.53; in [9], 1.09; in experiment [10], 0.184. Besides, the z-score in experiment [2] was -0.867 (inactive); in experiment [3], -0.992 (inactive); in [4], -0.566 (inactive); in [6], 1.75 (inactive).
On to `CC(C)(C)OC(=O)CC[C@]12N=C(c3ccc(OCCCO)cc3)O[C@H]1c1ccccc1N(CCS(=O)(=O)c1ccccc1)C2=O`, for which the composite z-score was 1.55 in [1]; 3.17 in experiment [5]; 0.101 in experiment [7]; 0.905 in [8]; 1.1 in experiment [9]; 0.0288 in [10]. Besides, the z-score in experiment [2] is 1.03 (inactive); in experiment [3] it was 1.65 (inactive); in experiment [4] it was 0.246 (inactive); in [6] it was 0.522 (inactive).
`CCCC=C(CCC)[C@@H](NC(=O)Oc1ccc(F)cc1)c1ccc(C(=O)OC)cc1`: the composite z-score in experiment [1] is 0.598; in experiment [5], 3; in experiment [7], 0.212; in experiment [8], -0.149; in experiment [9] it was 0.775; in [10], 0.601. The z-score in experiment [2] was 0.876 (inactive); in experiment [3], 1.99 (inactive); in [4] it was 2.32 (inactive); in experiment [6] it was -0.211 (inactive).
For `C=C/C=C/[C@H]1C(=C)CN([C@@H](Cc2ccccc2)C(=O)OC)[C@@H]1[C@H](O)Cc1ccccc1`, the composite z-score in experiment [1] was -0.473; in [5] it was 0.428; in experiment [7], -0.149; in experiment [8] it was -0.219; in [9] it was -0.0424; in experiment [10], -0.316. The z-score in experiment [2] was -0.15 (inactive); in experiment [3], -1.35 (inactive); in [4], -0.557 (inactive); in experiment [6] it was 0.311 (inactive).
Regarding `CCCCC=C[C@@H](NC(=O)Oc1cccc(C(F)(F)F)c1)c1ccccc1`, the composite z-score in experiment [1] was 0.745; in experiment [5], 0.277; in experiment [7], 0.839; in experiment [8], -0.0732; in experiment [9], 1.08; in [10], 0.4. In addition, the z-score is 1.06 (inactive) in [2], 0.0148 (inactive) in [3], 1.01 (inactive) in experiment [4] and -2.21 (inactive) in [6].
As to `C=CC[C@]1(C(=O)N2CCCCC2)N=C(c2ccc(OCCCO)cc2)O[C@H]1c1ccccc1`, the composite z-score was determined as 1.58 in [1]; 3.21 in experiment [5]; 0.495 in [7]; 1.06 in experiment [8]; 0.369 in experiment [9]; 0.35 in experiment [10]. The z-score in [2] was -1.97 (inactive); in experiment [3], -5.54 (inactive); in experiment [4], -2.04 (inactive); in experiment [6], 1.14 (inactive).
With `O=C1OCCC/C=C\[C@H]2OC34C=CCN(Cc5ccccc5)C(=O)[C@H]3N(CCCCCCO)C(=O)[C@@H]4C12` (stereo not given in full), the composite z-score in experiment [1] was -0.197; in experiment [5], 2.24; in experiment [7], 0.0359; in experiment [8], -2.14; in experiment [9], -0.927; in experiment [10], -0.237. In addition, the z-score in [2] was 0.464 (inactive); in [3] it was -0.431 (inactive); in [4], 0.0977 (inactive); in [6] it was 0.991 (inactive).
As to `[N-]=[N+]=Nc1ccccc1C[C@]1(C(N)=O)N=C(c2ccc(OCCCO)cc2)O[C@H]1c1ccccc1`, the composite z-score in experiment [1] is 0.203; in [5], 3.19; in [7], -0.0893; in experiment [8] it was -0.194; in experiment [9], 0.444; in experiment [10], -0.115. Also, the z-score was 0.515 (inactive) in [2], 0.248 (inactive) in experiment [3], 0.143 (inactive) in experiment [4] and 0.104 (inactive) in experiment [6].
For `O=C1O[C@H](c2ccccc2)[C@H](c2ccccc2)N2[C@H]1[C@@H](C(=O)N1CCN(c3ncccn3)CC1)[C@]1(C(=O)Nc3ccc(C#CC4=CCCCC4)cc31)[C@H]2c1ccc(O)cc1`, the composite z-score in experiment [1] is 1.54; in experiment [5], 2.76; in experiment [7], -0.0313; in [8], 0.555; in experiment [9], 0.79; in experiment [10], 0.0624. Besides, the z-score in experiment [2] is 1.92 (inactive); in [3] it was 1.48 (inactive); in experiment [4] it was 2.97 (inactive); in [6], 0.454 (inactive).
In the case of `CC1CC/C=C\[C@H]2OC34C=CCN(c5ccc(Cl)cc5)C(=O)[C@H]3N(CCO)C(=O)[C@]4(C)C2C(=O)O1` (stereo not given in full), the composite z-score is 0.517 in experiment [1]; 0.139 in [5]; -0.0619 in experiment [7]; -0.504 in [8]; 0.105 in [9]; -0.166 in [10]. For the same molecule, the z-score in experiment [2] was -1.51 (inactive); in [3] it was -1.4 (inactive); in experiment [4], -0.528 (inactive); in [6], 0.613 (inactive).
